Compound activity as filed in PubChem.
Compounds with a hit are over-represented: about 15% of the library has one in this group of screens.
SARS PLP yeast: SARS-CoV PLP inhibition in yeast | S. cerevisiae expressing SARS-CoV PLpro, growth rescue | Potency, µM (doses to about 32.9 µM), actives largely listed as activators | hit rate 0.19% among 330,000; calls by dose curve; also: nearly all actives have a fitted effect of over 55% in size
HCMV inh: human cytomegalovirus inhibition; activity change, negative = inhibition, % at 57.5 µM; HFF cells, HCMV-luciferase reporter, 72 h; stronger effect = lower value; hit rate 4.5% among 410,000; in the data active = activity change below about -60%; inconclusive = no clear call, values can overlap the other calls; inactive = above about -39%
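Cell-based, HFFs, 1000 cells/well, 16 h 37C; cpds in DMSO + HCMV-luc, MOI 1 PFU/cell; 72 h 37C; OneGlo luminescence after 5 min RT; norm. to buffer vs Salinomycin 10uM.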
Sm TGR inh: inhibitors of Schistosoma mansoni thioredoxin glutathione reductase; hit rate 3% among 360,000; purified TGR, DTNB reduction, TNB absorbance 405 nm; AID 485364; Potency, µM (series often up to 114 µM), hits mostly inhibitors; also: nearly all actives have a fitted effect of over 60% in size
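Kinetic colorimetric format: TGR-catalysed, NADPH-driven DTNB reduction monitored via TNB absorbance. Enzyme dispensed at 20 nM; compound exposure 15 min at room temperature before reaction start.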
Pf growth 96h: inhibits malaria parasite growth, 96 h | hit rate 6.9% among 320,000 | AID 504834 | Potency, µM (doses to about 28.7 µM), hits mostly inhibitors | P. falciparum luciferase reporter growth, 96 h
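Two-generation exposure (96 h) targets delayed-death phenotype. Reporter parasites carrying integrated firefly luciferase, in red cells at 2% hematocrit and 0.05% parasitemia final, kept at 37 C, 5% CO2; luminescence loss indicates inhibition.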
HCV inh: blocks hepatitis C virus; Huh7.5.1 HCVcc-Cre infection, luciferase reporter, 44 h; Potency, µM (series often up to 41.8 µM), actives largely listed as inhibitors; hit rate 3.4% among 340,000; AID 651820
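Cells (1,000/well) were plated 4 h before compound, then infected with HCVcc-Cre virus (~0.5 moi). After 44 h further culture, infection was read as luciferase luminescence following a 15 min substrate incubation at room temperature.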
Pf growth 48h: inhibits P. falciparum growth in the first generation, 48 h. P. falciparum luciferase growth in erythrocytes, 48 h. Potency, µM (doses to about 28.7 µM), most hits filed as inhibitors. hit rate 5.9% among 310,000
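Parasite viability was followed by luminescence of a genomically integrated firefly luciferase. Cultures held 0.1% parasitemia at 2% hematocrit (final), incubated under 5% CO2 at 37 C.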
Large screens that a line does not name were inactive. Unless noted, calls follow the shape of the dose curve; as a rule, active = well fitted curve in the direction sought with a large enough effect; inconclusive = small, poorly fitted or top-dose-only effect, or another doubt; inactive = no such curve, though single readings can be large; an effect the other way counts as inactive or inconclusive.

CCOP(=O)(c1ccccc1)c1nc(-c2ccc(F)cc2)oc1N1CCCCC1 (stereo unspecified)	Pf growth 48h 9.3µM
Cc1ccc(S(=O)(=O)Nc2ccccc2C(=O)N2CCN(C)CC2)cc1	none
COC(=O)c1cc(NC(=O)c2ccc(C)cc2)c(=O)oc1C	HCMV inh inconclusive
CCN=C1S/C(=C/c2ccc(-c3ccc(F)cc3)o2)C(=O)N1CC	Sm TGR inh 44.7µM, Pf growth 48h inconclusive (no result: HCMV inh)
COc1ccc(Br)c(/C=N/NC(=O)COc2ccc(-c3ccccc3)cc2)c1	HCV inh 7.94µM, Pf growth 48h inconclusive (no result: SARS PLP yeast)
CCc1ccc2oc(C(=O)NCc3ccncc3)c(C)c2c1	HCMV inh inconclusive, Pf growth 96h inconclusive, HCV inh 11µM
CCC(=O)Nc1sccc1C(=O)OC	SARS PLP yeast inconclusive (no result: Pf growth 96h)
CN1C(=O)c2ccccc2Sc2ccc(NC(=O)N3CCN(c4ccccc4F)CC3)cc21	Sm TGR inh inconclusive (no result: SARS PLP yeast, Pf growth 96h, HCV inh, Pf growth 48h)
Nc1nc(-c2cc(O)ccc2[N+](=O)[O-])cc(-c2ccccc2)c1[N+](=O)[O-]	HCMV inh -68.9, Sm TGR inh inconclusive, HCV inh inconclusive
CCCCN(CCCC)S(=O)(=O)c1ccc2oc(C(=O)NCc3ccc(C)cc3)c(C)c2c1	none (no result: SARS PLP yeast, Pf growth 96h, HCV inh, Pf growth 48h)
O=[N+]([O-])c1ccc(COc2ccc(CN3CCCCC3)cc2)cc1	none (no result: SARS PLP yeast, Sm TGR inh, Pf growth 96h, Pf growth 48h)
OCCN(CCO)CC(O)COc1ccc(C23CC4CC(CC(C4)C2)C3)cc1 (stereo unspecified)	HCMV inh -62, HCV inh inconclusive
COc1cc(CNc2ccc(O)cc2)cc(Br)c1OCc1ccccc1F	Pf growth 96h inconclusive, Pf growth 48h inconclusive (no result: HCMV inh)
Oc1ccc2c3c1O[C@H]1c4oc5ccccc5c4C[C@@]4(O)[C@@H](C2)N(CC2CC2)CC[C@]314	HCMV inh inconclusive, Pf growth 96h 4.7µM, Pf growth 48h inconclusive
O=C(N/N=C/c1ccc([N+](=O)[O-])s1)C(O)c1ccccc1 (stereo unspecified)	HCMV inh -91, Sm TGR inh 32µM, Pf growth 96h 2.3µM, HCV inh 7.1µM, Pf growth 48h 4.7µM
O=C(Cn1nc(-c2ccc(Cl)cc2)ccc1=O)NCc1ccccc1Cl	none (no result: SARS PLP yeast, Pf growth 96h, HCV inh, Pf growth 48h)
O=C(NC1CC1)c1cc2c(s1)-c1ccccc1OC2	HCMV inh inconclusive, Pf growth 96h 13.1µM, HCV inh 11.2µM (no result: Pf growth 48h)
CCC1C(=O)C[C@H]2CCN3C(=O)CCCC1C23 (stereo partly specified)	none (no result: Sm TGR inh, Pf growth 96h, Pf growth 48h)
COC(C(=O)C(O)C(C)O)C1Cc2cc3cc(OC4CC(OC5CC(O)C(O)C(C)O5)C(O)C(C)O4)c(C)c(O)c3c(O)c2C(=O)C1OC1CC(OC2CC(OC3CC(C)(O)C(O)C(C)O3)C(O)C(C)O2)C(O)C(C)O1 (stereo unspecified)	Pf growth 96h 1.9µM, Pf growth 48h 0.06µM (no result: SARS PLP yeast, HCMV inh, Sm TGR inh, HCV inh)
Cc1ccccc1NC(=O)CCc1nnc2ccc(N3CCC4(CC3)OCCO4)nn12	none
Cc1c(O)c(CN2CCCC2)cc2c3c(c(=O)oc12)CCC3	Sm TGR inh inconclusive, Pf growth 96h inconclusive, HCV inh inconclusive, Pf growth 48h 3.29µM
CN(C)Cc1nc2ccccc2c(=O)n1CC(=O)Nc1cccc(S(=O)(=O)N2CCOCC2)c1	HCV inh inconclusive
OC(C#CCN1CCOCC1)c1cccs1 (stereo unspecified)	Sm TGR inh 28µM
O=C(Nc1nc(-c2ccccn2)cs1)C1CCCC1	Pf growth 96h inconclusive, Pf growth 48h inconclusive
COc1cc(C(=O)OCC(C)=O)cc(NC(=O)c2ccco2)c1OC	HCMV inh -68.6
O=C1NC(=O)C2(CCCC2c2ccccc2)N1 (stereo unspecified)	none (no result: SARS PLP yeast, Sm TGR inh, Pf growth 96h, Pf growth 48h)
COc1ccc(N/C=C2\C(=O)CCc3c2oc2cc(Cl)c(O)c(Cl)c32)cc1	HCMV inh -62, Sm TGR inh 35µM, Pf growth 96h inconclusive
CCn1c(SCC(=O)c2ccc(C)cc2)nnc1-c1ccoc1C	Sm TGR inh inconclusive, Pf growth 96h 15µM
Cc1c(N=N/C(C(=O)Nc2ccccc2)=C(/O)c2ccccc2)c(=O)n(-c2ccccc2)n1C	HCMV inh inconclusive, Pf growth 96h 3.7µM, Pf growth 48h inconclusive
CCc1ccc(N2CCN(C(=O)N3CCOCC3)CC2)cc1	HCMV inh inconclusive (no result: Sm TGR inh)
Cn1c(SCC(=O)c2cc3ccccc3o2)nnc1-c1ccccc1	HCMV inh -60.2, Sm TGR inh inconclusive, HCV inh inconclusive
Cc1ccc(/C=C/C(=O)Nc2ccc(O)c3c(=O)cc(-c4ccccc4Cl)oc23)cc1	Pf growth 96h 10µM, HCV inh inconclusive, Pf growth 48h inconclusive
CCN(Cc1ccccc1)CC(O)COC(c1ccc(OC)cc1)c1ccc(OC)cc1 (stereo unspecified)	Pf growth 96h 9.28µM, HCV inh inconclusive, Pf growth 48h 14.7µM
Cc1cc(C)c2c(-n3cccc3)c(C(=O)NNS(=O)(=O)c3ccc(Cl)cc3)sc2n1	none
Cc1ccc(C(=O)C(c2ccccc2)N2Cc3ccccc3C2=N)cc1 (stereo unspecified)	Pf growth 96h 10.4µM, HCV inh inconclusive, Pf growth 48h inconclusive (no result: HCMV inh)
O=C(CN1CCN(CC(=O)c2ccc(F)cc2)CC1)Nc1ccccc1Cl	Sm TGR inh 14µM, Pf growth 48h inconclusive
COCCn1c(-c2ccc(OC)cc2)c(-c2ccc(OC)cc2)oc1=O	HCMV inh inconclusive, Pf growth 96h 13µM, Pf growth 48h 8.3µM
O=C(CN(c1cc(Cl)ccc1Cl)S(=O)(=O)c1ccccc1)N1CCOCC1	none
O=C1[C@@H]2[C@@H]3C[C@@H]([C@H]4ON=C(c5ccc(Cl)cc5)[C@@H]34)[C@@H]2C(=O)N1C1CCCCC1	HCMV inh inconclusive, Pf growth 96h 10.4µM, HCV inh inconclusive
CCC1=NN(C(=O)c2ccc(Br)cc2)C(O)(c2ccccc2)C1 (stereo unspecified)	HCMV inh inconclusive
COC(=O)C1=C(C)NC(=O)C1(NC(=O)c1cc(OC)c(OC)c(OC)c1)C(F)(F)F (stereo unspecified)	none (no result: SARS PLP yeast, Pf growth 96h, HCV inh, Pf growth 48h)
COc1cc(NC(=O)c2ccc(NS(=O)(=O)c3c(C)noc3C)cc2)cc(OC)c1	Pf growth 96h 0.33µM, Pf growth 48h inconclusive
O=C(CN1CCCCC1)Nc1cccc(Cl)c1Cl	none (no result: Pf growth 96h)
CCOC(=O)C1C(=O)NC(C(=O)OCC)(C(=O)OCC)C1CC (stereo unspecified)	HCV inh inconclusive (no result: SARS PLP yeast, Sm TGR inh, Pf growth 96h, Pf growth 48h)
O=C(COc1ccccc1-c1ccccc1)N/N=C/c1cccc2ccccc12	HCMV inh -81.7, Pf growth 96h 9.28µM, HCV inh 1.78µM, Pf growth 48h inconclusive
